These results are taken from the supplement of paper PMC12067093, “Discovery and optimisation of a covalent ligand for TRIM25 and its application to targeted protein ubiquitination” (Chemical Science, 2025).

Of roughly 21,000 targets only a part is listed; those with the largest changes were picked by preference.

Compound in the test: CC1Cc2ccccc2N1C(=O)C1CCCN(C1)C(=O)CCl (mixture of isomers) [TRIM25 ligand 11 (diastereomer mixture)]
The test is described as follows: probe-labelled cysteine peptide fold change vs DMSO (competition) (log2 fold change); higher = less target engagement (more negative = stronger competition). The note with it: THP-1, incubation time: 4 h.
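Also: competitive chemoproteomic profiling in live THP-1 cells with an iodoacetamide desthiobiotin (IA-DTB) probe, comparing probe-labelled peptide intensities in compound-treated cells against DMSO-treated controls.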

UniProt Q5VV52, sequence (Q5VV52 whole entry, looked up): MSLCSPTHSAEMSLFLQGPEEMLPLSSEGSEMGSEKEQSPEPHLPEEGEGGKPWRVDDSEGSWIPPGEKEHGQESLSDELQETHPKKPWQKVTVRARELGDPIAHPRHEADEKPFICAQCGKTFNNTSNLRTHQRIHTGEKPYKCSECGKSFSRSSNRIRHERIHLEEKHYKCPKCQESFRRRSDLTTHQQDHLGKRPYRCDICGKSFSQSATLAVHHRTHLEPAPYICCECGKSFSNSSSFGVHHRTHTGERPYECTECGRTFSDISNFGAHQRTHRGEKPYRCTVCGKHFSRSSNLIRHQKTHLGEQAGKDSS
UniProt Q8N1W2, sequence (Q8N1W2 whole entry): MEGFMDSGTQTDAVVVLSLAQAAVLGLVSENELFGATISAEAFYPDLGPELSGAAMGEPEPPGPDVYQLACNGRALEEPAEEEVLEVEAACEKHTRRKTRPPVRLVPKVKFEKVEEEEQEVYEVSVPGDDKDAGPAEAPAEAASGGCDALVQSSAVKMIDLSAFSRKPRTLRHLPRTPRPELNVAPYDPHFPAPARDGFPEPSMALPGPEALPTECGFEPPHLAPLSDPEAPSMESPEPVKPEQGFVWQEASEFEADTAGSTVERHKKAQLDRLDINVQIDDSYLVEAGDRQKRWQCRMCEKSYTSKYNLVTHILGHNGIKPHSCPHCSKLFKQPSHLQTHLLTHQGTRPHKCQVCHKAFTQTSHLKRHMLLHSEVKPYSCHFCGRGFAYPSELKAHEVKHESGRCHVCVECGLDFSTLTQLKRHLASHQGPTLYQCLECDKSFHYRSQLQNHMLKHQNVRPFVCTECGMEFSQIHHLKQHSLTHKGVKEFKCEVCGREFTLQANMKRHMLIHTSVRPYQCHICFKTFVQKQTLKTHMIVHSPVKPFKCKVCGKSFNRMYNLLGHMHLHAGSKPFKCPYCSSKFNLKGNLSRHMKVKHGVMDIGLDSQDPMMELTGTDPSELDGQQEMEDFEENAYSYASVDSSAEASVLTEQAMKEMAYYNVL
UniProt O43670, sequence (O43670 whole entry, looked up): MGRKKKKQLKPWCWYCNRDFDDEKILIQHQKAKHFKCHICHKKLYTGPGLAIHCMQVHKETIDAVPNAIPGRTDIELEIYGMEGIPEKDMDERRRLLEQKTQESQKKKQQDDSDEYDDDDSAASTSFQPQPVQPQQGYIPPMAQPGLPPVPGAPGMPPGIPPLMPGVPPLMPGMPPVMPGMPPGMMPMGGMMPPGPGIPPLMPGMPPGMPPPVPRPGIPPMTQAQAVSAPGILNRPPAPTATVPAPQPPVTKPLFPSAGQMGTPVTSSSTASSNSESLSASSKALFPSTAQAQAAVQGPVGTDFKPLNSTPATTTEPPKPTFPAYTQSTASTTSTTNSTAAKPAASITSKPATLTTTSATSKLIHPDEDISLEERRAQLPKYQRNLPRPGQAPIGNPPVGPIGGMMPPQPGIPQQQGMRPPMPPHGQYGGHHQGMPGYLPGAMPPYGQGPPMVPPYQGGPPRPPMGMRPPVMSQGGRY
UniProt O95365, sequence (O95365 whole entry, looked up): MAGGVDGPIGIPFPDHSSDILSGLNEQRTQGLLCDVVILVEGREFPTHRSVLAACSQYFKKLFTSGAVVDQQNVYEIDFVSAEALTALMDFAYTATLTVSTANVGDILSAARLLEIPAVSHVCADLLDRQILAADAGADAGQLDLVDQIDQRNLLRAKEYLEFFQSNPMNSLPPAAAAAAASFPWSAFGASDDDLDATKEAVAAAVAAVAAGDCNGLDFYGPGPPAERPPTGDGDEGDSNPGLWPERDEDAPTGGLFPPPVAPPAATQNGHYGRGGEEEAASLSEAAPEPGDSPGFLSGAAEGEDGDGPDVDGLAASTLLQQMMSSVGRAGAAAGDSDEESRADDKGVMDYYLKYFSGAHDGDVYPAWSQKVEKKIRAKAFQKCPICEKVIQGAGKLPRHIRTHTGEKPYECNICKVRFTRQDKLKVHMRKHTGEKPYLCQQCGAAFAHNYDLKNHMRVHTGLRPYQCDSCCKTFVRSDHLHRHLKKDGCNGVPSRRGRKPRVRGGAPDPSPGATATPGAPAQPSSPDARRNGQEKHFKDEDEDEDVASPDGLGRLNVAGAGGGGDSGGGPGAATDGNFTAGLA
UniProt Q9ULU4, sequence (Q9ULU4 whole entry, looked up): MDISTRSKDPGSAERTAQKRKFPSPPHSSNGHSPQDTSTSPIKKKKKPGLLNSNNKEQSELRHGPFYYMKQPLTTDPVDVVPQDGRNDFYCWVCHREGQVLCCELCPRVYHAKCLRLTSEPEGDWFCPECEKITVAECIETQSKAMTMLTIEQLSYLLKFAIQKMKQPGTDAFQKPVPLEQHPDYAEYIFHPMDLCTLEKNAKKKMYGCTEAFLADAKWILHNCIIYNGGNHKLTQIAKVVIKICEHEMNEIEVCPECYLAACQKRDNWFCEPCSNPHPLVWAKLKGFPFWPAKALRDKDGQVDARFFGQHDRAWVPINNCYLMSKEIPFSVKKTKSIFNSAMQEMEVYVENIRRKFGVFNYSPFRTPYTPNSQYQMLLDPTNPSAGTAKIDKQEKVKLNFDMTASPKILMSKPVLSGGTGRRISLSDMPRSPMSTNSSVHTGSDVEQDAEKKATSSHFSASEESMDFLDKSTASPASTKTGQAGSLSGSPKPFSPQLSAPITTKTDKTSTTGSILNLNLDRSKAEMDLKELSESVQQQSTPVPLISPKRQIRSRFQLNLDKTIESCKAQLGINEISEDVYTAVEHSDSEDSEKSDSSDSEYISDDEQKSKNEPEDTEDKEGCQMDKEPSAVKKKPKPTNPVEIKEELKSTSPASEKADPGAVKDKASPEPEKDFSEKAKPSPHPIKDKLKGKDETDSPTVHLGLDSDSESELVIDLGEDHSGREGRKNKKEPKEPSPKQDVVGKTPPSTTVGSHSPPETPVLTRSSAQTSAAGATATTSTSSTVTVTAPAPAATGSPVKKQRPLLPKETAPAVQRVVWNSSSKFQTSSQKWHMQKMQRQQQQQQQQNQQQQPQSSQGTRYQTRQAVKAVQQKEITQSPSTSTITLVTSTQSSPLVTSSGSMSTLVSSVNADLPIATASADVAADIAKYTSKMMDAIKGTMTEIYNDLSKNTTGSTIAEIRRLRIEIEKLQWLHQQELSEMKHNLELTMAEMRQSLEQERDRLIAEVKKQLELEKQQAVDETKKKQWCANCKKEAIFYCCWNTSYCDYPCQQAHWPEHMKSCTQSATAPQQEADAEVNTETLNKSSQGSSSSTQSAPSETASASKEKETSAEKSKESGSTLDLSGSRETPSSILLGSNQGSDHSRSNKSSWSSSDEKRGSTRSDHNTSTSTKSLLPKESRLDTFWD
UniProt Q6N043, sequence (Q6N043 whole entry, looked up): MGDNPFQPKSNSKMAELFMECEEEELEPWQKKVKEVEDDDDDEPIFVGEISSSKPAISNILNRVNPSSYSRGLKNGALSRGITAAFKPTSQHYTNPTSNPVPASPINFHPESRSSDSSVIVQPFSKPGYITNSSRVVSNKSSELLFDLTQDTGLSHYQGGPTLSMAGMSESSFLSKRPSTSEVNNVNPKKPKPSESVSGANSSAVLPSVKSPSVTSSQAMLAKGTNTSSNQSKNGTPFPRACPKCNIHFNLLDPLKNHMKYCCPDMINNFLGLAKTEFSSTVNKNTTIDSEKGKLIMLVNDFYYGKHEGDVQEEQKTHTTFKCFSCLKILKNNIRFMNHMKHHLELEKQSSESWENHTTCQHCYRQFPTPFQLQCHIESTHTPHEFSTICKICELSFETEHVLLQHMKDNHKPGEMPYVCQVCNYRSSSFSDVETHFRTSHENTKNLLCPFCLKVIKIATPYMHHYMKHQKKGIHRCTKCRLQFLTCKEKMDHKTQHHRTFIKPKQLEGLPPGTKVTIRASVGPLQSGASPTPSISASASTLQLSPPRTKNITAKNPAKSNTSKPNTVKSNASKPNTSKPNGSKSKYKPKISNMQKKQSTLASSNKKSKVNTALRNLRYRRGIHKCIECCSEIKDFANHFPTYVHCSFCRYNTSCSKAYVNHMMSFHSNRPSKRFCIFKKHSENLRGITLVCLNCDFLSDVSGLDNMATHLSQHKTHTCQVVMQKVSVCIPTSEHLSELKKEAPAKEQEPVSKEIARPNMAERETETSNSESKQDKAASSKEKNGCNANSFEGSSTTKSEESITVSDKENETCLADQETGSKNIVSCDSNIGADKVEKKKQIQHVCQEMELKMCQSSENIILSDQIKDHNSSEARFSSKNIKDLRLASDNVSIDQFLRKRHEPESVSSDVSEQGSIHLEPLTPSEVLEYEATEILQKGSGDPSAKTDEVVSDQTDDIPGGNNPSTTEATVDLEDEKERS
UniProt Q9NUD5, sequence (Q9NUD5 whole entry, looked up): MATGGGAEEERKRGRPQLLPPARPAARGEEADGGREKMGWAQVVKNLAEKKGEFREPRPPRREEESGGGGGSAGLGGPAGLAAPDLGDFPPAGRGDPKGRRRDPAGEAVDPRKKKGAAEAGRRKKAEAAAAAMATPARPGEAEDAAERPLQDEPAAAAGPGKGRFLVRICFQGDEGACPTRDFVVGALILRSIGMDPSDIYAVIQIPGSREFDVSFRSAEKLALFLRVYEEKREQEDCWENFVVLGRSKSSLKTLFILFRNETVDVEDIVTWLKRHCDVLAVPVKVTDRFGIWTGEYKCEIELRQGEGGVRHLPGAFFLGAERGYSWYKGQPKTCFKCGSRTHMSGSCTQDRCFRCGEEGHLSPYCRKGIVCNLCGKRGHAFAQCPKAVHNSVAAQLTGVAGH

Regarding “ZBTB7A_O95365_34_TQGLLCDVVILVEGR (UniProt O95365)”, the “probe-labelled cysteine peptide fold change” value is, setting by setting: (10 µM) 0.149; (50 µM) -0.0545.
On to “ZW10_O43264_568_LAPILCDGTATFVDLVPGFR (UniProt O43264)”, for which the “probe-labelled cysteine peptide fold change” value (10 µM) turned out to be 0.117 and the “probe-labelled cysteine peptide fold change” value (50 µM) turned out to be 0.00333.
Turning to “ZCCHC3_Q9NUD5_238_REQEDCWENFVVLGR (UniProt Q9NUD5)”, the “probe-labelled cysteine peptide fold change” value is 0.192 (10 µM) and 0.112 (50 µM).
With “YES1_P07947_255_LTTVCPTVKPQTQGLAK (UniProt P07947)”, the “probe-labelled cysteine peptide fold change” value was -0.0129 (10 µM) and -0.34 (50 µM).
Turning to “ZNF710_Q8N1W2_91_ALEEPAEEEVLEVEAACEK (UniProt Q8N1W2)”, the “probe-labelled cysteine peptide fold change” value was 0.158 (10 µM) and -0.171 (50 µM).
“ZNF691_Q5VV52_230_THLEPAPYICCECGK (UniProt Q5VV52)”: the “probe-labelled cysteine peptide fold change” value (10 µM) is -0.272 and the “probe-labelled cysteine peptide fold change” value (50 µM) is -0.8.
For “ZW10_O43264_650_LGIVWQDVLPVNIYCK (UniProt O43264)”, the “probe-labelled cysteine peptide fold change” value reads like this: (10 µM) 0.0783; (50 µM) 0.0695.
For the target “XRN1_Q8IZH2_16_YPCLSEVVK (UniProt Q8IZH2)”, the “probe-labelled cysteine peptide fold change” value was determined as 0.0639 (10 µM) and 0.0149 (50 µM).
“ZNF280D_Q6N043_323_CFSCLK (UniProt Q6N043)”: the “probe-labelled cysteine peptide fold change” value (10 µM) is 0.0838 and the “probe-labelled cysteine peptide fold change” value (50 µM) was 0.233.
For the target “ZNF687_Q8N1G0_576_CSLLLHAR (UniProt Q8N1G0)”, the “probe-labelled cysteine peptide fold change” value stood at 0.101 (10 µM) and 0.0491 (50 µM).
As for “XRN2_Q9H0D6_296_GKHDELADSLPCAEGEFIFLR (UniProt Q9H0D6)”, the “probe-labelled cysteine peptide fold change” value (10 µM) was found to be 0.0997 and the “probe-labelled cysteine peptide fold change” value (50 µM) was -0.0177.
With “ZMYND8_Q9ULU4_106_EGQVLCCELCPR (UniProt Q9ULU4)”, the “probe-labelled cysteine peptide fold change” value by setting is: (10 µM) 0.247; (50 µM) 0.0715.
For “ZNF207_O43670_54_KLYTGPGLAIHCMQVHK (UniProt O43670)” the same measures were -0.6 and -0.388.
Turning to “YES1_P07947_42_YRPENTPEPVSTSVSHYGAEPTTVSPCPSSSAK (UniProt P07947)”, the “probe-labelled cysteine peptide fold change” value is -0.0245 (10 µM) and -0.239 (50 µM).
